Reference: PubChem BioAssay (NCI)
Compounds without any hit were thinned out: in the full panel of roughly 83,000, 20% have a hit.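 Plates (96-well) were seeded with cells, treated with compound at one concentration, and incubated for 48 hours before percent growth was determined.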 Calls of active or inactive are those of the source. How the source made its calls: active means growth percent below 10; inactive means the rest.

What was measured:
Assay in all cases: NCI-60 one-dose screen, 48 h (100 = growth as untreated, 0 = no growth, -100 = all killed)
Settings in all cases: 10 µM unless noted
NCI-H23 lung = test system: NCI-H23 lung
NCI-H226 lung = test system: NCI-H226 lung
NCI-H322M lung = test system: NCI-H322M lung
HOP-62 NSCLC = test system: HOP-62 NSCLC
NCI-H460 lung = test system: NCI-H460 lung
NCI-H522 lung = test system: NCI-H522 lung
A549/ATCC NSCLC = test system: A549/ATCC NSCLC
786-0 renal = test system: 786-0 renal
COLO 205 colon = test system: COLO 205 colon
DU-145 prostate = test system: DU-145 prostate
K-562 leukemia = test system: K-562 leukemia
MDA-MB-231 breast = test system: MDA-MB-231 breast
RXF 393 renal = test system: RXF 393 renal
SF-268 CNS = test system: SF-268 CNS
SF-295 CNS = test system: SF-295 CNS
SF-539 CNS = test system: SF-539 CNS
UACC-257 melanoma = test system: UACC-257 melanoma
M14 melanoma = test system: M14 melanoma

Measured: growth

O=C(Cn1cc[n+](CC(=O)c2ccc(-c3ccccc3)cc2)c1)Nc1cccc2cccnc12
inactive: NCI-H23 lung 76.8% | NCI-H226 lung 83.7% | NCI-H322M lung 95.7% | HOP-62 NSCLC 88.4% | NCI-H460 lung 87.8% | NCI-H522 lung 42.3% | A549/ATCC NSCLC 88.1% | 786-0 renal 95.8% | COLO 205 colon 74.2% | DU-145 prostate 86.4% | K-562 leukemia 50.5% | MDA-MB-231 breast 73.1% | RXF 393 renal 98.3% | SF-268 CNS 65.5% | SF-295 CNS 102% | SF-539 CNS 79.1% | UACC-257 melanoma 34.4% | M14 melanoma 85%

NC(N)=Nc1ccc(Oc2cccc(Nc3ccc(Br)c(C(F)(F)F)c3)c2)cc1
inactive: NCI-H23 lung 13.8% | NCI-H226 lung 39.2% | NCI-H322M lung 44.8% | NCI-H522 lung 15% | A549/ATCC NSCLC 33.7% | 786-0 renal 32.7% | DU-145 prostate 22.8% | RXF 393 renal 40.7% | SF-268 CNS 25.3% | SF-539 CNS 54.3%
active: HOP-62 NSCLC -37.1% | NCI-H460 lung -66.9% | COLO 205 colon -31.2% | K-562 leukemia -11.1% | MDA-MB-231 breast -7.69% | SF-295 CNS -65.3% | UACC-257 melanoma 0.206% | M14 melanoma 8.54%

CCN1CCN(C(=O)[C@]23CCC(C)(C)C[C@H]2C2=CC[C@@H]4[C@@]5(C)Cc6c([nH]c7ccccc67)C(C)(C)[C@@H]5CC[C@@]4(C)[C@]2(C)CC3)CC1
inactive: NCI-H23 lung 87.7% | NCI-H226 lung 84.4% | NCI-H322M lung 89.1% | HOP-62 NSCLC 110% | NCI-H460 lung 76.5% | NCI-H522 lung 90.5% | A549/ATCC NSCLC 59.7% | 786-0 renal 94.2% | COLO 205 colon 102% | DU-145 prostate 83.3% | MDA-MB-231 breast 74.1% | RXF 393 renal 75.9% | SF-268 CNS 90.1% | SF-295 CNS 91.9% | SF-539 CNS 94% | UACC-257 melanoma 88.2% | M14 melanoma 84.5%

N#Cc1ccccc1Cn1c2nc(=N)c3ccccc3c-2nc2ccccc21
inactive: NCI-H23 lung 52.4% | NCI-H226 lung 61.3% | NCI-H322M lung 66% | HOP-62 NSCLC 62.2% | NCI-H460 lung 22.1% | NCI-H522 lung 59.7% | A549/ATCC NSCLC 44.3% | 786-0 renal 80.3% | DU-145 prostate 60.3% | MDA-MB-231 breast 41.8% | RXF 393 renal 54.3% | SF-268 CNS 74.3% | SF-295 CNS 52% | SF-539 CNS 82.6% | UACC-257 melanoma 41.8% | M14 melanoma 70%
active: COLO 205 colon 3.63%

O=C(CN1CCN(c2cc(=O)n(-c3ccccc3)c3ccccc23)CC1)Nc1cccc(C(F)(F)F)c1
inactive: NCI-H23 lung 55.5% | NCI-H226 lung 56.6% | NCI-H322M lung 82.4% | HOP-62 NSCLC 70.6% | NCI-H460 lung 57.9% | NCI-H522 lung 56.5% | A549/ATCC NSCLC 51.8% | 786-0 renal 80.5% | COLO 205 colon 68.5% | DU-145 prostate 64.7% | K-562 leukemia 23.4% | MDA-MB-231 breast 68.7% | RXF 393 renal 62.2% | SF-268 CNS 66.2% | SF-295 CNS 59% | SF-539 CNS 71.5% | UACC-257 melanoma 38.8% | M14 melanoma 60.5%
